NS1 inh: influenza NS1 inhibition | 270,000 tested, 0.4% active | AID 2326 | Potency, µM (doses to about 46.1 µM), without a hit: top-dose activity, positive = more growth; also: potency is read from the fitted curve at half-maximal effect; actives are rising curves; nearly all actives have a fitted effect of over 50% in size
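Compounds were scored for reversing the slow growth caused by influenza A NS1 in S. cerevisiae, measured by optical density at 600 nm. Assay medium contained 2% galactose at pH 6.0; NS1-free yeast of the same strain were the positive control.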
TbPYK inhibitor: T. brucei pyruvate kinase inhibition; Q57TT1; 410,000 tested, 0.12% active; TbPYK enzyme, Kinase-Glo Plus ATP luminescence, 45 min; Potency, µM (doses to about 76.8 µM), for inactives: at the top dose activity, negative = inhibition, actives largely listed as inhibitors; active = well fitted curve in the direction sought with a large enough effect; an effect the other way counts as inactive or inconclusive; also: potency is read from the fitted curve at half-maximal effect; % is scaled to controls: 0 for no effect and ±100 for the full control effect; nearly all actives have a fitted effect of over 50% in size
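Activity of T. brucei pyruvate kinase was followed by Kinase-Glo Plus luminescence after the enzyme reacted 45 min at room temperature with 130 uM ADP (final) and substrate. Test compounds were added before ADP at multiple concentrations.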
SARS PLpro yeast: blocks SARS-CoV papain-like protease in a yeast assay. AID 485353. S. cerevisiae expressing SARS-CoV PLpro, growth rescue. 330,000 tested, 0.19% active. Potency, µM (series often up to 32.9 µM), inactives show at the highest dose activity, positive = growth rescue, usual class: activators; also: potency is read from the fitted curve at half-maximal effect; 0% is about no effect; nearly all actives have a fitted effect of over 55% in size
Shiga toxin inh: inhibitors of Shiga toxin in Vero cells | AID 2315 | Vero cells, Shiga toxin protein synthesis inhibition reporter | 290,000 tested, 9.2% active | inhibition, % at 38.7 µM; in the data active = inhibition mostly above about 28%, no sharp cut-off; inactive = mostly below about 43%; also: 0% is about no effect
CHX counter: counter-screen for Shiga toxin inhibitors: cycloheximide protein synthesis inhibition | cell reporter, cycloheximide protein synthesis inhibition counterscreen | 300,000 tested, 12% active | max response, % | AID 2314; in the data active = max response mostly above about 13%, no sharp cut-off; inactive = mostly below about 14%; also: read at 38.3 µM for the half of the compounds with a filed dose; 0% is about no effect
LmPK inh: inhibitors of Leishmania mexicana pyruvate kinase. purified LmPK, Kinase-Glo ATP luminescence, 1 h. Potency, µM (titrated, usually from 57.5 µM), for inactives: at the highest dose activity change, negative = inhibition, hits mostly inhibitors. 290,000 tested, 0.37% active. AID 1721; active = well fitted curve in the direction sought with a large enough effect; an effect the other way counts as inactive or inconclusive; also: potency is read from the fitted curve at half-maximal effect; % is scaled to controls: 0 for no effect and ±100 for the full control effect
Target sequence (Q27686 whole entry, looked up): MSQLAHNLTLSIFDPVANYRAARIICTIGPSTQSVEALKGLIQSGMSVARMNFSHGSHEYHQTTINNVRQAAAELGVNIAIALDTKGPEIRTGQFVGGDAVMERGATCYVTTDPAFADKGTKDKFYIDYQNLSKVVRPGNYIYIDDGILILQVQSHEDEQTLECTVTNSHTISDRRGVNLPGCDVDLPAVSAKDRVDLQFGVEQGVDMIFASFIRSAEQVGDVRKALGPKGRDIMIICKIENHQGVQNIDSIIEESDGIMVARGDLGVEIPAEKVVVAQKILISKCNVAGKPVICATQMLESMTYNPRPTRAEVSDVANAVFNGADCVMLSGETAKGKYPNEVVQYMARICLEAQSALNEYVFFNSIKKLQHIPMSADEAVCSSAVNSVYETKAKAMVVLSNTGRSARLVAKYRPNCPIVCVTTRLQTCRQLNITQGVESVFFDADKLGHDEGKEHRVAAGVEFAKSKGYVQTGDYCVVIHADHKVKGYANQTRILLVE
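Screened at intermediate enzyme activity to detect both inhibitors and activators: LmPK at 0.1 nM, with a 0.5 nM enzyme column as activation reference. PEP 0.5 mM, ADP 0.1 mM; ATP detected by luminescence after 1 h.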
Active calls of the source: *. This excerpt belongs to a sample that is enriched for hits. Unless noted, calls follow the shape of the full dose curve.

Screening COc1ccc(NC(=O)c2ccc(N3CCOCC3)nc2)cc1 returned NS1 inh 0%, TbPYK inhibitor -4%, SARS PLpro yeast inconclusive, Shiga toxin inh -4, CHX counter -5 and LmPK inh -12%.
CC[C@H](C)[C@H](N)C(=O)N[C@@H](CCCNC(=N)N)C(=O)N[C@@H](CCC(N)=O)C(=O)NCC(=O)N1CCC[C@H]1C(=O)N[C@@H](CCCCN)C(=O)N[C@@H](CCC(=O)O)C(=O)N1CCC[C@H]1C(=O)N[C@@H](Cc1ccccc1)C(=O)N[C@@H](CCCNC(=N)N)C(=O)N[C@@H](CC(=O)O)C(=O)N[C@@H](Cc1ccc(O)cc1)C(=O)N[C@H](C(=O)N[C@@H](CC(=O)O)C(=O)N[C@@H](CCCNC(=N)N)C(=O)N[C@@H](Cc1ccccc1)C(=O)N[C@@H](Cc1ccc(O)cc1)C(=O)N[C@@H](CCCCN)C(=O)N[C@H](C(=O)N[C@@H](CC(C)C)C(=O)O)[C@@H](C)O)C(C)C was read as Shiga toxin inh 11 and CHX counter -2.
Screening COc1ccc(CCNC(=O)c2ccc(Br)cc2)cc1 returned NS1 inh -5%, TbPYK inhibitor -4%, SARS PLpro yeast 5%, Shiga toxin inh -9, CHX counter -1 and LmPK inh 1%.
For CCOC(=O)C(CC)n1nc(C)c2c(C)n(-c3ccc(C)cc3)nc2c1=O (centres undefined) the results were TbPYK inhibitor 2%.
`O=c1c2ccccc2nnn1Cc1nnc(-c2ccccc2Br)o1` gave NS1 inh -101%, TbPYK inhibitor 6%, SARS PLpro yeast -8%, Shiga toxin inh 128*, CHX counter 44* and LmPK inh 2%.
`O=c1ncn(-c2cccc(F)c2)c2ncccc12` gave NS1 inh 5%, TbPYK inhibitor -6%, SARS PLpro yeast 9%, Shiga toxin inh 3, CHX counter 14* and LmPK inh -5%.
`O=C(Nc1ccc(N2CCCC2)cc1)c1ccc(Br)cc1` gave NS1 inh 22%, TbPYK inhibitor 4%, SARS PLpro yeast 5%, Shiga toxin inh 19, CHX counter 12* and LmPK inh 3%.
Screening Cc1nn(-c2ccc(Cl)cc2)c(=O)c2ccccc12 returned NS1 inh -1%, TbPYK inhibitor -3%, SARS PLpro yeast 0%, Shiga toxin inh 98*, CHX counter 48* and LmPK inh 1%.
NNC(=O)c1cc2c(s1)-c1cc(Cl)ccc1SC2 was read as NS1 inh inconclusive, TbPYK inhibitor -3%, SARS PLpro yeast -1%, Shiga toxin inh 39, CHX counter 28* and LmPK inh 2%.
Screening Cc1ccc(NC(=O)CC2Sc3ccc(C(F)(F)F)cc3NC2=O)cc1 (centres undefined) returned TbPYK inhibitor 21%.
`COc1ccc(C2C(CC(=O)O)=C(Nc3ccccc3)C(=O)N2c2ccccc2)cc1` (centres undefined) gave TbPYK inhibitor 1%, SARS PLpro yeast -1%, Shiga toxin inh 132, CHX counter 37* and LmPK inh 6%.
Screening Cc1ccc(/C=C/c2nnc(-c3cccs3)o2)cc1 returned NS1 inh -31%, TbPYK inhibitor 1%, SARS PLpro yeast 3%, Shiga toxin inh 48*, CHX counter 46* and LmPK inh -12%.
`O=C(CCCl)N1CCN(c2nc(-c3ccccc3)cs2)CC1` gave NS1 inh 23%, TbPYK inhibitor 4%, SARS PLpro yeast -1%, Shiga toxin inh 69*, CHX counter 33* and LmPK inh -4%.
CCC1(C(=O)NC(=Nc2ccccc2)Nc2ccccc2)CCOC1=O (centres undefined) was read as TbPYK inhibitor -6%.
For Cc1cc(N)ccc1-c1cc2ccccc2oc1=O the results were NS1 inh 3%, TbPYK inhibitor -1%, SARS PLpro yeast 0%, CHX counter 17* and LmPK inh -3%.
Screening O=C(Nc1ccc(O)cc1)c1c(O)c2c([nH]c1=O)CCCC2 returned TbPYK inhibitor 0%, SARS PLpro yeast 3%, Shiga toxin inh 146*, CHX counter 44* and LmPK inh 7%.
`O=C(CCNS(=O)(=O)c1ccc(Br)cc1)NCC(c1cccs1)N1CCOCC1` (centres undefined) gave TbPYK inhibitor 0%.
For c1ccc(-[n+]2nc(Nc3cccc4ccccc34)sc2-c2c3ccccc3cc3ccccc23)cc1 the results were TbPYK inhibitor -4% and SARS PLpro yeast 1%.
For COc1ccc(C2=NOC(CN3C(=O)c4ccccc4S3(=O)=O)C2)cc1 (centres undefined) the results were NS1 inh inconclusive, TbPYK inhibitor -1%, SARS PLpro yeast 1%, Shiga toxin inh 125*, CHX counter 64* and LmPK inh 4%.
